Screens as filed in PubChem BioAssay.
Hits are enriched below; roughly 27% of the tested compounds scored in any of these assays.
CYP2C9 inhib: blockers of cytochrome P450 2C9 activity – biochemical, luminescence, ADME assay, primary screen | P11712 | actives 20% (n = 96,000) | inhibition, % at 5 µM | CYP2C9 Supersomes, luciferin-H conversion;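 active = blocking of liver enzyme CYP2C9 beyond about 50% at 5 µM, limit read from the data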
CYP2C19 inh: blockers of cytochrome P450 2C19 activity – biochemical, luminescence, ADME assay, primary screen; P33261; CYP2C19 Supersomes, luciferin-H EGE luminescence, 30 min; inhibition, % at 5 µM; actives 21% (n = 96,000); AID 778, 2007;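 active = CYP2C19 inhibition above a set limit at 5 µM in the primary screen, cut at about 50% in these data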;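 note: plate controls were negative control wells for no effect and 2.5 mM tranylcypromine positive control for full effect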
EphB4 ephrin blk: EphB4-ephrin-B2 interaction antagonists, primary screen, biochemical, TNYL-RAW peptide probe, fluorescence polarization. actives 0.15% (n = 97,000). EphB4 LBD / TNYL-RAW-Alexa532 peptide. inhibition, % at 7 µM;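 active = inhibition above the screen-wide mean inhibition plus 3 SD, cut at about 15% in these data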;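 note: 0% = DMSO wells and 100% = excess unlabeled TNYL-RAW peptide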
Target sequence (P54760 whole entry, looked up, the tested form may be a part): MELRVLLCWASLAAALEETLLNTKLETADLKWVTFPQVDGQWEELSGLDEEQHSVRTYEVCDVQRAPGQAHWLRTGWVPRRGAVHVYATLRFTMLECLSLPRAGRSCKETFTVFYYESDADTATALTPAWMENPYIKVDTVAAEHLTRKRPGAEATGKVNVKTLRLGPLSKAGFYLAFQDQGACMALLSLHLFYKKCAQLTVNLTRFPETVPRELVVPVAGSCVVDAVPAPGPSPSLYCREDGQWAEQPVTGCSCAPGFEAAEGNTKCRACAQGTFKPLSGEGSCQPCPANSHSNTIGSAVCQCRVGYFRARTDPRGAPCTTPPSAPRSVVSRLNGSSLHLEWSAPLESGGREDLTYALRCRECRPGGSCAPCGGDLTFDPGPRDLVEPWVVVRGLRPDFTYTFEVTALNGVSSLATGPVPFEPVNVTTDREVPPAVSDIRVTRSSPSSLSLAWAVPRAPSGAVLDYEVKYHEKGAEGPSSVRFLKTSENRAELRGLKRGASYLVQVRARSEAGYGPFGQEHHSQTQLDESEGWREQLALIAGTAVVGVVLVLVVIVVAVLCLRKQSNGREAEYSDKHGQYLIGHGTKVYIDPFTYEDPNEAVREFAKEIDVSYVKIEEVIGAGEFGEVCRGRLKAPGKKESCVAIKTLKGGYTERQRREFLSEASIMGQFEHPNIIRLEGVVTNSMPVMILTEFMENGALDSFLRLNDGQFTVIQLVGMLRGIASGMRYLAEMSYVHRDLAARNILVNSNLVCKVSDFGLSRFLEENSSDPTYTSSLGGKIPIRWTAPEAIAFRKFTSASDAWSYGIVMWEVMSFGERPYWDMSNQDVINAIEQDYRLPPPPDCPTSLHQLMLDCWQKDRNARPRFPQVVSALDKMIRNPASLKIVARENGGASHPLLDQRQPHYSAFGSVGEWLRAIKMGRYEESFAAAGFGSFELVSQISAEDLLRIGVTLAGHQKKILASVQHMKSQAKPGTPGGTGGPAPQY
CYP2C9 act: human CYP2C9 activators, primary screen, biochemical, luminescence; activation factor at 5 µM; Cytochrome P450 2C9 (Homo sapiens), P11712; AID 1024, 2008; recombinant CYP2C9, luciferin-H conversion; active compounds read high; factor 1 = untreated enzyme, 0 = blocked; actives 1.4% (n = 96,000);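 active = activation factor of 2 or more for CYP2C9 at a 5 µM dose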;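 note: 0 = sulfaphenazole-blocked wells and 1 = vehicle-only wells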
CYP2C19 activ: human CYP2C19 activators, primary screen, biochemical, luminescence; Cytochrome P450 2C19 (Homo sapiens), P33261; recombinant CYP2C19, luciferin-H EGE luminescence; active compounds read high; 0 = fully inhibited enzyme, 1 = untreated enzyme; activation factor at 5 µM; 96,000 tested, under 10 active;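 active = activation factor of at least 2 at 5 µM in the primary screen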;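 note: 0 = wells with 2.5 mM tranylcypromine and 1 = vehicle-only wells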
* hit, by the source's call; . = no result shown.

SMILES | CYP2C9 inhib | CYP2C19 inh | EphB4 ephrin blk | CYP2C9 act | CYP2C19 activ
Nn1c(SC/C=C/c2ccccc2)nnc1-c1ccccn1 | 27 | 61* | -9 | 0.7 | 0.4
CCc1ccc(S(=O)(=O)NCc2cn3cccc(C)c3n2)s1 | -34 | 7 | -9 | 1.3 | 0.9
COc1cc(NC(=O)CSc2ccc3c(c2)OCCO3)cc(OC)c1OC | 19 | 26 | 5 | 0.8 | 0.7
COc1ccc(NC(=O)C2Cc3ccccc3CN2C(=O)c2ccccc2)cn1 (stereo unspecified) | 19 | 12 | 8 | 0.8 | 0.9
C=CCn1c2ccccc2c2nnc(SCN3C(=O)c4ccccc4C3=O)nc21 | 79* | 90* | 0 | 0.2 | 0.1
O=C(OCc1c(Cl)cccc1Cl)c1cccnc1 | 22 | 86* | 2 | 0.8 | 0.1
CN(C)/C=C(/C#N)C(=O)c1cccc(Oc2ccc(C(C)(C)C)cc2)c1 | 50 | 78* | -1 | 0.5 | 0.2
CC(C)COc1ccc(CNC(=S)NCc2ccccc2)cc1 | 19 | 7 | 0 | 0.8 | 0.9
Cc1ccc(N2C(N)=C(C#N)C3(C(=O)N(C)c4ccccc43)C3=C2CC(C)(C)CC3=O)cc1Cl (stereo unspecified) | 54* | 12 | 6 | 0.5 | 0.9
CCn1cc([N+](=O)[O-])c(C(=O)Nc2c(C)nn(Cc3c(F)c(F)c(F)c(F)c3F)c2C)n1 | 7 | 8 | -6 | 0.9 | 0.9
CCOc1ccc(C2=CS/C(=C(\C#N)c3nnc4n3CCCCC4)N2CC)cc1 | 18 | 54* | -10 | 0.8 | 0.5
CCOCCCNc1nc2c(c(=O)[nH]c(=O)n2C)n1CCCc1ccccc1 | 25 | 14 | -7 | 0.8 | 0.9
Cc1ccccc1Cn1c(C(=O)OC(C)C)cc2c1ccn2C | 28 | 53* | 3 | 0.7 | 0.5
CNCCCC1Sc2ccccc2Oc2ccccc21 (stereo unspecified) | . | . | -6 | . | .
COC(=O)c1sccc1NC(=O)CSc1cc(Cl)ccc1Cl | 44 | 30 | -3 | 0.6 | 0.7
C=CCn1c(=O)c2c(nc(Br)n2Cc2ccccc2Cl)n(C)c1=O | 4 | 71* | -2 | 1 | 0.3
O=C(CN1CCN(c2ccc(Cl)cc2)CC1)Nc1ccc(F)cc1 | 49 | 23 | -9 | 0.5 | 0.8
CCOC(=O)Cc1csc(NC(=O)CSc2nnnn2-c2ccc(C)c(C)c2)n1 | . | . | 10 | . | .
CCC(=O)Nc1nn(C)c2nc3c(C)cccc3cc12 | . | . | -4 | . | .
CCOc1ccc(C(C)(C)C)cc1S(=O)(=O)n1nc(C)cc1C | . | . | 5 | . | .
Cc1ccccc1Cn1c(CN2CCc3ccccc3C2)nc2c1c(=O)n(C)c(=O)n2C | . | . | 4 | . | .
C=CCn1c(O)c(CN2CCN(Cc3ccccc3)CC2)c(C)c(C#N)c1=O | 26 | -1 | -1 | 0.7 | 1
NNc1nc(Nc2ccccc2)nc(N2CCCCC2)n1 | 41 | 15 | -2 | 0.6 | 0.9
O=C(NCc1ccc(Cl)cc1)c1noc2c1CCCC2 | 78* | 64* | . | 0.2 | 0.4
Cc1c(C(=O)NCC2CCCO2)oc2ccc3c(c12)C(=O)CC(C)(C)O3 (stereo unspecified) | 16 | -1 | -3 | 0.8 | 1
SMILES | CYP2C9 inhib | CYP2C19 inh | EphB4 ephrin blk | CYP2C9 act | CYP2C19 activ
O=C(Nc1ccc(F)cc1)c1cc(S(=O)(=O)Nc2ccc(F)cc2)cs1 | 90* | 77* | 2 | 0.1 | 0.2
CCC(C)NC(=O)CCS(=O)(=O)c1ccc(Br)s1 (stereo unspecified) | 10 | 24 | -2 | 0.9 | 0.8
O=C(NCCN1C(=O)C2C3C=CC(C3)C2C1=O)Nc1cccnc1 (stereo unspecified) | 4 | 40 | -4 | 1 | 0.6
COc1ccc(C2CC(=O)c3c(ccc4ccccc34)N2)cc1OC (stereo unspecified) | 32 | 14 | 3 | 0.7 | 0.9
CC1=C(C(=O)Nc2ccccc2)C(c2ccc(C)o2)n2c(s/c(=C/c3ccccc3)c2=O)=N1 (stereo unspecified) | 87* | 72* | 0 | 0.1 | 0.3
CCOC(=O)NC1(NCc2ccccc2)Oc2ccccc2O1 | 18 | 30 | 9 | 0.8 | 0.7
O=C(O)[C@H]1CCCC[C@H]1C(=O)NCCNC(=O)[C@@H]1CCCC[C@@H]1C(=O)O | -18 | -9 | 0 | 1.2 | 1.1
Cc1nc2ccccc2c2c1C(=O)N(C(C)C)C2=O | 3 | 70* | -3 | 1 | 0.3
O=C(Nc1ccc2c(c1)OCO2)NC1CCN(Cc2ccccc2)CC1 | -25 | -7 | -3 | 1.3 | 1.1
CCOc1ccc(CCNC(=O)c2ccc(N3CCCC3=O)cc2)cc1OCC | 10 | -2 | 9 | 0.9 | 1
COc1cc(Br)c(C(C)NC(=O)c2ccccc2)cc1OC (stereo unspecified) | 45 | 43 | 6 | 0.5 | 0.6
O=C(CCNS(=O)(=O)c1ccc(Cl)cc1)NCc1cccnc1 | 24 | 44 | -6 | 0.8 | 0.6
CCOC(=O)CSC1=NC(=O)/C(=C\c2ccc(OC(C)=O)cc2)S1 | 10 | 14 | -3 | 0.9 | 0.9
Cc1noc2c1C(c1ccc(N(C)C)cc1)C1=C(CC(C)(C)CC1=O)N2 (stereo unspecified) | 20 | 76* | -2 | 0.8 | 0.2
CCn1cnc2sc(-c3ccccc3)cc2c1=O | 71* | 44 | 5 | 0.3 | 0.6
COc1ccc(Cn2nnc(C(=O)Nc3ccc(F)cc3)c2N)cc1 | 14 | 7 | 7 | 0.9 | 0.9
COCCCNC(=O)c1c(N)n(/N=C/c2cccs2)c2nc3ccccc3nc12 | 67* | 48 | . | 0.3 | 0.5
Cc1ccc(NC(=O)c2ccc3c(c2)OCCO3)cc1 | 14 | 7 | -2 | 0.9 | 0.9
COc1ccccc1NC(=O)CS(=O)(=O)c1cccc2nsnc12 | -154 | 40 | 4 | 2.5* | 0.6
COc1ccccc1N1CCN(S(=O)(=O)c2cccc(F)c2)CC1 | 89* | 96* | -2 | 0.1 | 0
O=C1C2CCCN2C(c2ccccc2)N1c1ccc(Cl)cc1 (stereo unspecified) | . | . | 9 | . | .
CCOC(=O)Cc1[nH]nc2c1C(C1C=CCCC1)C(C#N)=C(N)O2 (stereo unspecified) | 71* | 87* | -7 | 0.3 | 0.1
Cc1ccsc1C1C=C(c2cccc(Br)c2)Nc2ncnn21 (stereo unspecified) | 62* | 62* | -8 | 0.4 | 0.4
Cc1ccc(NC(=O)C2CCCN(S(=O)(=O)c3c(C)noc3C)C2)nc1 (stereo unspecified) | 11 | 12 | 8 | 0.9 | 0.9
Cn1c(NCc2c(O)ccc3ccccc23)nc2ccccc21 | -6 | 3 | -9 | 1.1 | 1
